From PubChem BioAssay AID818 (SRMLSC, 2007)
The whole screen tested about 140,000 compounds, of which about 2,100 (1.5%) were called active. The list comes from a sample in which actives are over-represented; it also holds similar structures and randomly drawn compounds. A number with no mark means an inactive call.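 Rule for the calls: active = viability at or under a set limit, the compound median less 4 SD (cut at about 6% in these data); inactive = the rest.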

Test: primary screen for suppressors of beta-catenin knockout HCT116 cell growth, colon tumor, human (AID 818);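 note: 0% = Hyamine 1622 control at 20 µM and 100% = untreated cell control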
Conditions: CellTiter-Glo, 60 h, at 10 µM, hits give low values
For CCCNC(=O)OC[C@H]1O[C@H](CCO/N=C/[C@@H](NS(=O)(=O)c2ccc(C)cc2)[C@H](C)/C=C/CC(=O)OC)C=C[C@@H]1Oc1ccc(OC)cc1, the viability was 0.62% (active).
With COc1ccc(-n2c(C)nc3c(cnn3-c3ccccc3)c2=O)cc1 the viability was 29.9%.
In the case of Cc1nc(Cl)c2oc3ccccc3c2n1, the viability is reported as 2.84% (active).
With O=C1/C(=C\c2ccccc2Cl)SC(=S)N1CCC(=O)N1CCCc2ccccc21 the viability was 4.79% (active).
With Cc1cc(C)cc(OCC(=O)Nc2nc3ccc([N+](=O)[O-])cc3s2)c1 the viability was 109%.
COc1cc(/C=N\NC(=O)CNC(=O)c2cccc([N+](=O)[O-])c2)ccc1O gave a viability of 79%.
For CCCC1OC23CCCCC2C(C#N)(C#N)C1(C#N)C(=N)O3 (configuration not stated), the viability was 85.5%.
For O=C(NCc1ccccc1Cl)C1CCC(CNc2c(N3CCCCC3)c(=O)c2=O)CC1 (configuration not stated), the viability was 98.7%.
In the case of CCC(C)N1C(=O)S/C(=C/c2ccc(Sc3nc4ccccc4[nH]3)o2)C1=O (configuration not stated), the viability is reported as 4.08% (active).
Compound COC(=O)/C(=C1\Oc2ccc(C(C)(C)C)cc2S1)C(F)(F)F has a viability of 102%.
Compound CCN1CCN(C(c2cccnc2)c2cc(Cl)c3cccnc3c2O)CC1 (configuration not stated) has a viability of 45.3%.
For Oc1ccc(/C=N/NC2=NCCCCC2)c(O)c1, the viability was 94.7%.
Compound Cc1ccc(C(CC(=O)O)Nc2nc(N3CCCCC3)nc(N3CCCCC3)n2)cc1 (configuration not stated) has a viability of 97.6%.
O=C(NCc1ccc(Cl)c(Cl)c1)c1cccnc1 showed a viability of 92.2%.
For COC(=O)C1NN=C(C(=O)c2ccc(Br)cc2)C1c1cccc(Br)c1 (configuration not stated), the viability was 96.8%.
For Brc1ccc(-c2csc(N/N=C/c3ccc4c(c3)OCO4)n2)cc1, the viability was 84.8%.
In the case of Cc1cccc(N2C(=O)SC(SC(=Nc3ccccc3)Nc3ccccc3)C2=O)c1 (configuration not stated), the viability is reported as 82.6%.
With O=C(/C=C\c1ccc2c(c1)OCO2)NC1(C(=O)Nc2ccc3c(c2)OCCO3)CCCCC1 the viability was 102%.
For COc1ccc(C(C(=O)NC2CCCCC2)N(C(=O)Cc2c[nH]c3ccccc23)c2ccccc2)cc1OC (configuration not stated), the viability was 63.4%.
With C/C(CCC(=O)OC[C@H]1O[C@H](C#Cc2ccccc2)C=C[C@@H]1Oc1ccc(C)cc1)=N\OC[C@@H](O)[C@H]1O[C@@H]2OC(C)(C)O[C@@H]2[C@H]1O the viability was 86.2%.
O=C(c1c(Cl)nc2sccn12)N1CCCc2ccccc21 gave a viability of 91.5%.
In the case of COc1ccc2nc(Nc3nc4ccc(NC(C)=O)cc4s3)sc2c1, the viability is reported as 2.25% (active).
With Clc1cccc(CN2COc3c(cc(Cl)c4cccnc34)C2)c1 the viability was 3.67% (active).
O=C(/C=C/c1ccccc1)c1ccccc1O showed a viability of 83.6%.
With COc1cccc2sc(Nc3nc(C)c(C(C)=O)s3)nc12 the viability was 5.29% (active).
CCN(/N=C/c1ccc(N(C)C)cc1)c1nc2ccccc2[nH]1 gave a viability of 87.6%.
Compound COc1ccc(NC(=O)CC2C(=O)OCC3CCCCN32)cc1Cl (configuration not stated) has a viability of 93.4%.
Cc1ccc(SCCC(=O)NC(C(C)C)C(C)C)cc1 gave a viability of 89.2%.
CCC1CCc2c(sc(NC(C)=O)c2C#N)C1 (configuration not stated) gave a viability of 101%.
In the case of O=C(Nc1cccc2ccccc12)c1onc2c1CCCC2, the viability is reported as 1.26% (active).
Compound COc1cccc(/C=N/NC(=O)CNC(=O)c2ccc(S(=O)(=O)N3CCOCC3)cc2)c1OC has a viability of 90.8%.
With CCCOc1ccc(C(=O)C(CCC(CNCC)C(=O)c2ccc(OCCC)cc2)CNCC)cc1 (configuration not stated) the viability was 0.87% (active).
Compound COC(=O)Cn1c(=NC(=O)c2cc(OC)c(OC)c(OC)c2)sc2cc(OC)ccc21 has a viability of 81.5%.
In the case of CC1(c2ccccc2)CC(C)(C)N(C(=O)c2cc([N+](=O)[O-])cc([N+](=O)[O-])c2)c2ccccc21 (configuration not stated), the viability is reported as 69%.
COc1ccc(NC(=S)N2CCCC(CO)C2)c(OC)c1 (configuration not stated) showed a viability of 100%.
N=c1c2c(-c3ccccc3)c(-c3ccccc3)oc2ncn1Cc1ccco1 gave a viability of 59.7%.
In the case of C/C(=N/NC(=O)CSc1ccccn1)c1ccc([N+](=O)[O-])cc1, the viability is reported as 94.1%.
O=S(=O)(NCC1CCCO1)c1cnc(Cl)c(Cl)c1 (configuration not stated) showed a viability of 69.3%.
In the case of Cc1cccc(OCC(=O)NC(=S)Nc2ccccc2N2CCOCC2)c1, the viability is reported as 98.4%.
COC(=O)Cc1ccc(NC(=S)NCc2ccc(Cl)cc2)cc1 gave a viability of 84.8%.
With CC1CCN(c2ccc(C(=O)NCc3ccc4c(c3)OCO4)cc2[N+](=O)[O-])CC1 the viability was 94.5%.
Cn1cc(/C=C/c2nc3ccccc3c(=O)n2-c2cccc([N+](=O)[O-])c2)c2ccccc21 gave a viability of 66.3%.
In the case of O=C1Nc2ccccc2C12Nc1ccccc1S2 (configuration not stated), the viability is reported as 86.2%.
Work on N#Cc1c(N)n(CCOC(=O)c2ccc(Cl)cc2)c2nc3ccccc3nc12 yielded a viability of 84.2%.
COc1cccc(/C=N\NC(=O)C2=NNC(=O)C2C)c1O (configuration not stated) showed a viability of 45.9%.
In the case of Cc1cccc(NC(=O)c2sc(-c3ccccc3)nc2-c2ccc([N+](=O)[O-])cc2)c1, the viability is reported as 80.5%.
In the case of O=C(NNc1ccccc1Cl)C(O)(c1cccc(C(F)(F)F)c1)c1cccc(C(F)(F)F)c1, the viability is reported as 3.21% (active).
Work on S=C(Nc1cccc(Cl)c1)Nc1ccc2cn[nH]c2c1 yielded a viability of 77.5%.
For Cc1cc(/C=C2\SC(=Nc3ccc(N4CCOCC4)cc3)N(C)C2=O)c(C)n1-c1cccnc1, the viability was 54.8%.
COCCCNC(=S)NC(=O)c1ccc([N+](=O)[O-])cc1 gave a viability of 95.7%.
Compound CCCCC(=O)NCc1ccc(F)cc1 has a viability of 93.4%.
For Oc1c(Cl)cc(Cl)c(Cl)c1Cc1c(O)c(Cl)cc(Cl)c1Cl, the viability was 4.83% (active).
With CN(C)CCCn1c(N)c(C#N)c2nc(C#N)c(C#N)nc21 the viability was 5.78% (active).
Work on CCOC(=O)CN(Cc1ccc(OC)c(OC)c1)S(=O)(=O)c1ccc(OC)cc1 yielded a viability of 91.4%.
With COc1ccccc1OCc1ccc(C(=O)N2CCN(C)CC2)o1 the viability was 101%.
For O=C(NC(Nc1nc2ccc([N+](=O)[O-])cc2s1)(C(F)(F)F)C(F)(F)F)c1ccccc1, the viability was 1.34% (active).
Cc1cccc(N2CCN(C(=O)c3ccccc3NC(=O)C3CCCCC3C(=O)O)CC2)c1 (configuration not stated) gave a viability of 93.7%.
In the case of O=C(Nc1cccc(Cl)c1)Nc1ccccc1NS(=O)(=O)c1cccs1, the viability is reported as 71.1%.
Cc1cc(Nc2ccccc2)nc(N)n1 showed a viability of 93.5%.
For CCCOC(=O)c1c(NC(=O)c2cnn3c2NC(c2ccccc2)CC3C(F)(F)F)sc2c1CCCC2 (configuration not stated), the viability was 61%.
Compound Cc1ccc(-c2nc(-c3cccnc3)sc2CC(=O)Nc2ccc(C)c(Cl)c2)cc1 has a viability of 58.3%.
With Cc1cc(C)c2nc3nc(C)cc(C)c3c(N)c2c1 the viability was 1.48% (active).
In the case of Oc1c(CN2CCN(c3ccc(F)cc3)CC2)cc(Cl)c2cccnc12, the viability is reported as 3.91% (active).
Compound COc1ccc(/C(C)=N/NC(=O)CCC(=O)Nc2ccc(Cl)cc2Cl)c(OC)c1 has a viability of 91.2%.
Compound Cc1ccn(CC(=O)N2N=C(C(F)F)CC2(O)C(F)F)n1 (configuration not stated) has a viability of 101%.
For CCN(CC)c1ccc(/C=N/Nc2nc(C)cc(=O)[nH]2)cc1, the viability was 76.5%.
Compound CCC(C)(NC(=O)c1ccccn1)C(=O)NC1CCCCC1 (configuration not stated) has a viability of 89.8%.
Compound C=CCc1cccc2cc(C(=O)OCC)c(=O)oc12 has a viability of 97.7%.
In the case of Cc1cc(-c2n[nH]c(=S)n2/N=C/C(Br)=C/c2ccccc2)n[nH]1, the viability is reported as 2.95% (active).
In the case of c1ccc2c(c1)CSc1sccc1C2=C1CCNCC1, the viability is reported as 3.31% (active).
CCCCc1nc(NCc2ccccc2)c(C#N)c2c1CCCC2 showed a viability of 81%.
For CC(C)(C)c1nnc(N/N=C/c2ccc(O)cc2)n(N)c1=O, the viability was 90.8%.
Compound CCOC(=O)c1cnc(-c2ccccc2)nc1Oc1ccc(C)cc1 has a viability of 89.3%.
CC(=O)Nc1cccc(/C(C)=N/NC(=O)c2c(-c3ccccc3Cl)noc2C)c1 showed a viability of 54.6%.
Compound COCCNc1nc(N)c([N+](=O)[O-])c(NCCO)n1 has a viability of 98.5%.
Compound O=C(/C=C/c1ccccc1)c1ccoc1 has a viability of 10.1%.
With CCC(C)NCCOCCOc1ccc(Br)cc1C (configuration not stated) the viability was 70.2%.
COc1ccc(C2CC(c3ccccc3)=NN2C(=O)c2ccc(Cl)c([N+](=O)[O-])c2)cc1 (configuration not stated) gave a viability of 10.9%.
With COc1cccc(/C=N/Nc2ncc(C(F)(F)F)cc2Cl)c1O the viability was 2.51% (active).
Work on CSCCC(Nc1ccc(S(=O)(=O)N2CCOCC2)cc1[N+](=O)[O-])C(=O)OCC(=O)N(C(C)C)C(C)C (configuration not stated) yielded a viability of 92.2%.
Cc1nc(SCc2ccc(F)cc2)c([N+](=O)[O-])[nH]1 showed a viability of 89.8%.
Work on Cc1sc2nc(CC(N)=O)[nH]c(=O)c2c1-c1ccccc1 yielded a viability of 90.4%.
In the case of CN1CCN(C(=O)/C(=C\c2cccs2)NC(=O)c2cccs2)CC1, the viability is reported as 90.3%.
For Cc1c(Cl)c([N+](=O)[O-])nn1CCCC(=O)Nc1cc(Cl)ccc1Cl, the viability was 91.2%.
In the case of COc1cccc2cc(C(=O)N(C)C)c(=O)oc12, the viability is reported as 1.59% (active).
Work on c1ccc(C2CNCc3c2ccc2ccccc32)cc1 (configuration not stated) yielded a viability of 11.3%.
With Cc1cc(N2CCOCC2)nc(-c2ccc(Br)cc2)n1 the viability was 82.4%.
O=C(CC(=O)Nc1ccc(Cl)c(Cl)c1)N/N=C/c1ccc(O)cc1 gave a viability of 81%.
Compound O=C(COC(=O)Cc1ccc(Br)cc1)Nc1c(F)c(F)c(F)c(F)c1F has a viability of 94.5%.
With CNC(=O)c1csc(-c2ccccc2)n1 the viability was 96.8%.
For CCOc1ccccc1C1CC(c2cccc(NS(C)(=O)=O)c2)=NN1C(=O)c1ccccc1 (configuration not stated), the viability was 79.6%.
In the case of O=C1c2ccccc2NC(c2ccc(-c3cccc(Cl)c3)o2)N1O (configuration not stated), the viability is reported as 2.84% (active).
Work on Cc1cc2c(C)nc(N/N=C/c3ccccc3)nc2o1 yielded a viability of 92%.
For COc1ccc(NC(C(=O)Nc2cccc(C(C)=O)c2)c2ccccc2)cc1 (configuration not stated), the viability was 84.6%.
O=C(Nc1cccc(F)c1)c1coc(=O)c(Br)c1 gave a viability of 45%.
Work on COc1cccc(-n2c(SCC(=O)c3c[nH]c4ccccc34)nc3ccccc3c2=O)c1 yielded a viability of 73.3%.
In the case of CCOC(=O)NN1C(=O)c2ccccc2NC1c1ccccc1O (configuration not stated), the viability is reported as 95%.
